Counter-ions that a name gives are not always drawn. ± gives the standard deviation of the averaged measurements.

The values that follow come from the supplement of paper PMC9262897, “Low-cost anti-mycobacterial drug discovery using engineered E. coli” (Nature Communications, 2022).

One assay has as its system E. coli TESEC Mtb DapB. The experiment in a line: growth (OD600 after 10 h); higher = more growth (less inhibition). Particulars: arabinose induction (level): High; compound 0.1 mM; raw OD600 reference: median of DMSO wells […], cell-free background 0.041. On the procedure: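 TESEC E. coli strains in which the native enzyme is deleted and replaced by arabinose-inducible Mtb Asd, DapB, CysH or TrpD, each grown in its selective medium. Strains were screened against the Prestwick library at 0.1 mM and 1% DMSO in 384-well format at low and high arabinose induction. Growth is read as OD600 after 10 h in triplicate.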
As to `C[C@]12C=CC(=O)C=C1CC[C@@H]1[C@@H]2C(=O)C[C@@]2(C)[C@H]1CC[C@]2(O)C(=O)CO` [Prednisone], the growth amounted to 0.185 ± 0.0094.
`C=CCOc1ccccc1OCC(O)CNC(C)C` (stereo not given) [Oxprenolol hydrochloride] registered a growth of 0.204 ± 0.0052.
Take `CNCCC=C1c2ccccc2CCc2ccccc21` [Nortriptyline hydrochloride]: the growth was determined as 0.185 ± 0.025.
Turning to `CCN(CC)C(=S)SSC(=S)N(CC)CC` [Disulfiram], the growth was determined as 0.161 ± 0.013.
The molecule `NC(CO)C(=O)NNCc1ccc(O)c(O)c1O` (stereo not given) [Benserazide hydrochloride] showed a growth of 0.185 ± 0.023.
In turn, `CCCCCCC[N+](CC)(CC)CCCCc1ccc(Cl)cc1` [Clofilium tosylate] came in with a growth of 0.0462 ± 0.00046.
`Cn1c(=O)c2c(ncn2C)n(C)c1=O` [Caffeine]: the growth was 0.192 ± 0.01.
`NCC[C@H](O)C(=O)N[C@@H]1C[C@H](N)[C@@H](O[C@H]2O[C@H](CN)[C@@H](O)[C@H](O)[C@H]2O)[C@H](O)[C@H]1O[C@H]1O[C@H](CO)[C@@H](O)[C@H](N)[C@H]1O` [Amikacin hydrate] came in with a growth of 0.0548 ± 0.0017.
The same measure, in the same setting: for `CNCC(O)c1ccc(O)c(O)c1` (stereo not given) [Racepinephrine HCl] the value was 0.193 ± 0.0072; for `CCCc1ncc(C[n+]2ccccc2C)c(N)n1` [Amprolium hydrochloride], 0.187 ± 0.0079.
Same read-out and setting: next, `C[C@]12CCC(=O)C=C1C=C[C@@H]1[C@@H]2CC[C@@]2(C)[C@H]1CC[C@@]21CCC(=O)O1` [Canrenone]: 0.139 ± 0.011; `CO[C@@H]1[C@@H](O[C@@H]2O[C@H](C)[C@@H](O[C@H]3C[C@@](C)(O)[C@@H](OC(=O)CC(C)C)[C@H](C)O3)[C@H](N(C)C)[C@H]2O)[C@@H](CC=O)C[C@@H](C)[C@@H](O)/C=C/C=C/C[C@@H](C)OC(=O)C[C@H]1OC(C)=O` [Josamycin]: 0.0494 ± 0.00059; `Cn1c(=O)c2c(ncn2CC(=O)O)n(C)c1=O` [Acefylline]: 0.196 ± 0.0038.
In turn, `NS(=O)(=O)c1cc2c(cc1C(F)(F)F)NCNS2(=O)=O` [Hydroflumethiazide] registered a growth of 0.184 ± 0.012.
Regarding `CCn1cc(C(=O)O)c(=O)c2cc(F)c(N3CCNC(C)C3)c(F)c21` (stereo not given) [Lomefloxacin hydrochloride], the growth is 0.0491 ± 0.0012.
As for `CO/N=C(\C(=O)N[C@@H]1C(=O)N2C(C(=O)O)=C(COC(C)=O)CS[C@H]12)c1csc(N)n1` [Cefotaxime sodium salt], the growth was determined as 0.0632 ± 0.014.
`COc1cc(NC(C)CCCN)c2ncccc2c1` (stereo not given) [Primaquine diphosphate] yielded a growth of 0.122 ± 0.092.
As for `COc1cc(C(=O)NCc2ccc(OCCN(C)C)cc2)cc(OC)c1OC` [Trimethobenzamide hydrochloride], the growth amounted to 0.203 ± 0.021.
For the molecule `O=P(O)(O)C(Cl)(Cl)P(=O)(O)O` [Clodronate], the growth worked out at 0.223 ± 0.024.
`Cc1cccc(C)c1NC(=O)CN1CCN(CCCC(c2ccc(F)cc2)c2ccc(F)cc2)CC1` [Lidoflazine] displayed a growth of 0.232 ± 0.026.

The same assay, now with this note: arabinose induction (level): Low; compound 0.1 mM; raw OD600 reference: median of DMSO wells 0.227, cell-free background 0.041.
Consider `C[C@]12C=CC(=O)C=C1CC[C@@H]1[C@@H]2C(=O)C[C@@]2(C)[C@H]1CC[C@]2(O)C(=O)CO` [Prednisone], for which the growth was 0.267 ± 0.014.
The same measure, in the same setting: next, `C=CCOc1ccccc1OCC(O)CNC(C)C` (stereo not given) [Oxprenolol hydrochloride]: 0.225 ± 0.031; `CNCCC=C1c2ccccc2CCc2ccccc21` [Nortriptyline hydrochloride]: 0.195 ± 0.04.
Same read-out and setting: next, `CCN(CC)C(=S)SSC(=S)N(CC)CC` [Disulfiram]: 0.211 ± 0.01; `NC(CO)C(=O)NNCc1ccc(O)c(O)c1O` (stereo not given) [Benserazide hydrochloride]: 0.227 ± 0.024; `CCCCCCC[N+](CC)(CC)CCCCc1ccc(Cl)cc1` [Clofilium tosylate]: 0.0478 ± 0.0034.
With `Cn1c(=O)c2c(ncn2C)n(C)c1=O` [Caffeine], the growth was found to be 0.228 ± 0.044.
Molecule `NCC[C@H](O)C(=O)N[C@@H]1C[C@H](N)[C@@H](O[C@H]2O[C@H](CN)[C@@H](O)[C@H](O)[C@H]2O)[C@H](O)[C@H]1O[C@H]1O[C@H](CO)[C@@H](O)[C@H](N)[C@H]1O` [Amikacin hydrate] came in with a growth of 0.0518 ± 0.0032.
`CNCC(O)c1ccc(O)c(O)c1` (stereo not given) [Racepinephrine HCl] registered a growth of 0.273 ± 0.06.
Still for that read-out and setting: next, `CCCc1ncc(C[n+]2ccccc2C)c(N)n1` [Amprolium hydrochloride]: 0.228 ± 0.05; `C[C@]12CCC(=O)C=C1C=C[C@@H]1[C@@H]2CC[C@@]2(C)[C@H]1CC[C@@]21CCC(=O)O1` [Canrenone]: 0.174 ± 0.0092.
In the case of `CO[C@@H]1[C@@H](O[C@@H]2O[C@H](C)[C@@H](O[C@H]3C[C@@](C)(O)[C@@H](OC(=O)CC(C)C)[C@H](C)O3)[C@H](N(C)C)[C@H]2O)[C@@H](CC=O)C[C@@H](C)[C@@H](O)/C=C/C=C/C[C@@H](C)OC(=O)C[C@H]1OC(C)=O` [Josamycin], the growth was 0.0568 ± 0.0075.
As to `Cn1c(=O)c2c(ncn2CC(=O)O)n(C)c1=O` [Acefylline], the growth came to 0.207 ± 0.021.
On the same count and under the same terms, for `NS(=O)(=O)c1cc2c(cc1C(F)(F)F)NCNS2(=O)=O` [Hydroflumethiazide] the value was 0.239 ± 0.028; for `CCn1cc(C(=O)O)c(=O)c2cc(F)c(N3CCNC(C)C3)c(F)c21` (stereo not given) [Lomefloxacin hydrochloride], 0.0483 ± 0.0006; for `CO/N=C(\C(=O)N[C@@H]1C(=O)N2C(C(=O)O)=C(COC(C)=O)CS[C@H]12)c1csc(N)n1` [Cefotaxime sodium salt], 0.0489 ± 0.0033.
On to `COc1cc(NC(C)CCCN)c2ncccc2c1` (stereo not given) [Primaquine diphosphate], for which the growth turned out to be 0.0664 ± 0.0032.
`COc1cc(C(=O)NCc2ccc(OCCN(C)C)cc2)cc(OC)c1OC` [Trimethobenzamide hydrochloride] showed a growth of 0.253 ± 0.018.
Consider `O=P(O)(O)C(Cl)(Cl)P(=O)(O)O` [Clodronate], for which the growth is 0.212 ± 0.024.
The same measure, in the same setting: for `Cc1cccc(C)c1NC(=O)CN1CCN(CCCC(c2ccc(F)cc2)c2ccc(F)cc2)CC1` [Lidoflazine] the value was 0.227 ± 0.015.
